# Results reported in the supplement of paper PMC11732987, “Enantioselective OTUD7B fragment discovery through chemoproteomics screening and high-throughput optimisation” (Communications Chemistry, 2025).
# A number with no mark means an inactive call.
# How the values were obtained:
# Test in all cases: log2 ratio of Biotin-Ahx-Ub-VS probe labelling (fragment/DMSO); higher = less target engagement (more negative = stronger competition), active = hit call of the paper (q ≤ 0.05, log2 ratio ≤ -1)
# Conditions in all cases: compound concentration: 200 uM; treatment time: 3 h
# [1] = molecular target: T1, OTUD6B (UniProt Q8N6M0)
# T1 sequence (whole entry): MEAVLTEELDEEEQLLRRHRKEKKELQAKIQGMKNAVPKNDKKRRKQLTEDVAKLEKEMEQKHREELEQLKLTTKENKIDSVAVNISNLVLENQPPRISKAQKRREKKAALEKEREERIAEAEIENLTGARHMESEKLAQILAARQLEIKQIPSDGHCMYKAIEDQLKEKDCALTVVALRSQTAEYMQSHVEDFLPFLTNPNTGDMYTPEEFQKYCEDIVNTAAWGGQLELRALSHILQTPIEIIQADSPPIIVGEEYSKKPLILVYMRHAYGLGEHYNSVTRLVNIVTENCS
# Summary of the method: (§1)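 HEK293T lysate (495 µg per sample, in Tris/CHAPS/IGEPAL buffer with protease inhibitors) was exposed in triplicate for 3 h to fragment at 200 µM or to vehicle, then to Biotin-Ahx-Ub-VS at 0.5 µM final for 1 h. Labelled DUBs were enriched on NeutrAvidin, digested with LysC and trypsin, and analysed by diaPASEF LC-MS/MS. Spectronaut label-free quantities were normalised to the global median, and values are average log2 ratios of fragment over vehicle from an unpaired t-test. Only proteins with ≥2 unique peptides were used.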
# [2] = molecular target: T2, OTUD7B (UniProt Q6GQQ9)
# T2 sequence (whole entry): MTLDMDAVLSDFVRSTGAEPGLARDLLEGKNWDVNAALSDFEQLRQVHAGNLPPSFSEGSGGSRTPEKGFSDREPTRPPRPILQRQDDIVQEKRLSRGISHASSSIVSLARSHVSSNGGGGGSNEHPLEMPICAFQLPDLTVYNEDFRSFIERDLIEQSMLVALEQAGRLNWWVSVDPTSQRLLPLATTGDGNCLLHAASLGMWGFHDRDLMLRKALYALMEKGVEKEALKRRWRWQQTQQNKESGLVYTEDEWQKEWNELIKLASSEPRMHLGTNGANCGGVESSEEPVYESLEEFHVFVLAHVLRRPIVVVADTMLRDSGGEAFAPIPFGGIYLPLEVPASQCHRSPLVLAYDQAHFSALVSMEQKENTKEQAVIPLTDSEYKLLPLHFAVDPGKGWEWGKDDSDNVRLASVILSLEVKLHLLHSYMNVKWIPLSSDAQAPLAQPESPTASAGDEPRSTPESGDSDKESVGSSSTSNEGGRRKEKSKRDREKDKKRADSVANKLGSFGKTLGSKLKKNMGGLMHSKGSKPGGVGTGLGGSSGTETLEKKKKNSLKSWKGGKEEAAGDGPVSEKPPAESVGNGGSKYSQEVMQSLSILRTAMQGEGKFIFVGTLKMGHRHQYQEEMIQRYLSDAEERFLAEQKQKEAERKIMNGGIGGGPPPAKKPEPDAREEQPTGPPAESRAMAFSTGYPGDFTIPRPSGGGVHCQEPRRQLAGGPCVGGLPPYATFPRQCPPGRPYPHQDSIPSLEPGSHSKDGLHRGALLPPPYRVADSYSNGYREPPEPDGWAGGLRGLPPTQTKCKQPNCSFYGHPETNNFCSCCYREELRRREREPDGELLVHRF
# Summary of the method: as §1
# [3] = molecular target: PRPF8 (UniProt Q6P2Q9)
# Summary of the method: as §1
# [4] = molecular target: T3, PSMD7 (UniProt P51665)
# T3 sequence (whole entry): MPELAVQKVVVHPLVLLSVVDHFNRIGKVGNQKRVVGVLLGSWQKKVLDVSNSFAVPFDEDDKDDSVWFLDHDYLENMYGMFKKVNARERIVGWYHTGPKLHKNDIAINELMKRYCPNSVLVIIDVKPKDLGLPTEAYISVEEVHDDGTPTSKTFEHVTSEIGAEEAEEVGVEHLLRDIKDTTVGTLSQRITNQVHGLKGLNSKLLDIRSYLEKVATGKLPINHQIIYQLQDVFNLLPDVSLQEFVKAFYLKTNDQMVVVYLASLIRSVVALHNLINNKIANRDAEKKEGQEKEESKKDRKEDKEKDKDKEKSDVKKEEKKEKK
# Summary of the method: as §1
# [5] = molecular target: UCHL1 (UniProt P09936)
# Chain of UCHL1 (P09936 whole entry, looked up): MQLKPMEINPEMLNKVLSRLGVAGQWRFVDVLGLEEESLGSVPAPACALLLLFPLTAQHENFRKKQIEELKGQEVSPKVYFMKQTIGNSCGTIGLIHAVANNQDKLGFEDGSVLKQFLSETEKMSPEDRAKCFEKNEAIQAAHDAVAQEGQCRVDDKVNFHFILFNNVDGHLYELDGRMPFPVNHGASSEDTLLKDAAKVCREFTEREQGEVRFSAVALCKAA
# Summary of the method: as §1
# [6] = molecular target: T4, UCHL3 (UniProt P15374)
# T4 sequence (whole entry): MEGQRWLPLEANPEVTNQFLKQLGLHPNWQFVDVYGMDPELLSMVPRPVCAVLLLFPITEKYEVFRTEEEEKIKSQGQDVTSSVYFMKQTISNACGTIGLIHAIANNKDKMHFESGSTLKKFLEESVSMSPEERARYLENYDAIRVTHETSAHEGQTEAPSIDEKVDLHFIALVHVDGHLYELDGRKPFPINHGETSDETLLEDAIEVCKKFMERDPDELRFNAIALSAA
# Summary of the method: as §1
# [7] = molecular target: T5, UCHL5 (UniProt Q9Y5K5)
# T5 sequence (whole entry): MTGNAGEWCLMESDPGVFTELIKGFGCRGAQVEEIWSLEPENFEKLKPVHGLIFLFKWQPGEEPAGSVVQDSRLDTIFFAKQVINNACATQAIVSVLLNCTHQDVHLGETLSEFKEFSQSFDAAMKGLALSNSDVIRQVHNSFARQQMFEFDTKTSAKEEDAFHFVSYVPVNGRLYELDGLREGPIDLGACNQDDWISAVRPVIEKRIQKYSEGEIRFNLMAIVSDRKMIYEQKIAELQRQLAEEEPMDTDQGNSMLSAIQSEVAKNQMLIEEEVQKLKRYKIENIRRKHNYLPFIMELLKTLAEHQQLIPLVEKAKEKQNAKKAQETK
# Summary of the method: as §1
# [8] = molecular target: USP10 (UniProt Q14694)
# Chain of USP10 (Q14694 whole entry): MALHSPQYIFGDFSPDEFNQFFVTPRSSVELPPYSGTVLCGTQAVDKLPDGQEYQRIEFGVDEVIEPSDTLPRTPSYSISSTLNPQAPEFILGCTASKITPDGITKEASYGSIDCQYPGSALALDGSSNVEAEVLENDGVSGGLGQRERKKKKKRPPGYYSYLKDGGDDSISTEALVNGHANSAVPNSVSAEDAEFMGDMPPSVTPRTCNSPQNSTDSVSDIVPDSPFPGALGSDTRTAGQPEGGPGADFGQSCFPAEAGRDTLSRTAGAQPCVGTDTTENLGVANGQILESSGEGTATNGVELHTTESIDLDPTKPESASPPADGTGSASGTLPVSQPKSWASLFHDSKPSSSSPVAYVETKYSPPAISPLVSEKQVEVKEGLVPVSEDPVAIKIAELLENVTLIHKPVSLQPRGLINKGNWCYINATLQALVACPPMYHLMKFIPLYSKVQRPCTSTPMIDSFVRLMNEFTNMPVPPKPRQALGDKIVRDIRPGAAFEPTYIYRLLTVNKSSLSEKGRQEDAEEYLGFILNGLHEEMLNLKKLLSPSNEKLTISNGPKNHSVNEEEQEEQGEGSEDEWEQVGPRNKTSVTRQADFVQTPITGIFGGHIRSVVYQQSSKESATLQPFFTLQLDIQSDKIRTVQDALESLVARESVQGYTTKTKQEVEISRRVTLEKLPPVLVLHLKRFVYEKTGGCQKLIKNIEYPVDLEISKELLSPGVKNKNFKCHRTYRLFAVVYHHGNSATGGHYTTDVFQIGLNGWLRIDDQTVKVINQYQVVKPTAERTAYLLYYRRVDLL
# Summary of the method: as §1
# [9] = molecular target: T6, USP15 (UniProt Q9Y4E8)
# T6 sequence (whole entry): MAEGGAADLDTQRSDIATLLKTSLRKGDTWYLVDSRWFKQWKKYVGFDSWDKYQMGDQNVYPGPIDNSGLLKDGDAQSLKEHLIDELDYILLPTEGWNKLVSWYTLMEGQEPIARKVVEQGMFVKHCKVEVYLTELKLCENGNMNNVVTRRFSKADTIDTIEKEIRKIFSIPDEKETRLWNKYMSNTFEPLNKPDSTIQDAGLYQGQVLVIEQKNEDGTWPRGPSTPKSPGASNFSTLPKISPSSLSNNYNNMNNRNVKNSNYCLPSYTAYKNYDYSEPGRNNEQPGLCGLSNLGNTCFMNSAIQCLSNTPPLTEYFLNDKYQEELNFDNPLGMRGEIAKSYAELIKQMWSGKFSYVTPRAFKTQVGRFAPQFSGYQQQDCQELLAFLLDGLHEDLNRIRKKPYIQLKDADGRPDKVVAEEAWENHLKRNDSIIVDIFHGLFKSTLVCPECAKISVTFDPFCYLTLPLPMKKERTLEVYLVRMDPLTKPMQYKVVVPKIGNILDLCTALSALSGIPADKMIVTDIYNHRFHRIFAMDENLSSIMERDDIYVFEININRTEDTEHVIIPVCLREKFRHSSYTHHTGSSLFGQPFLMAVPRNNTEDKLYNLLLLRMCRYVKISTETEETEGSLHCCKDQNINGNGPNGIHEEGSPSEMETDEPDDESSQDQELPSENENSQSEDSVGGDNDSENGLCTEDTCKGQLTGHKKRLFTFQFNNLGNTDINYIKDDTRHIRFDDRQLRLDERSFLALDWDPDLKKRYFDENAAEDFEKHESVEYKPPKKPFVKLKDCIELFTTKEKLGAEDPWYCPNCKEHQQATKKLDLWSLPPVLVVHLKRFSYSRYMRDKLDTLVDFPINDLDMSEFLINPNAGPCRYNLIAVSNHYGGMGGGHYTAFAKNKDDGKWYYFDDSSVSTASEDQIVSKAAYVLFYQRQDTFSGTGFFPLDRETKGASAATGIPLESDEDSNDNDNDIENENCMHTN
# Summary of the method: as §1
# [10] = molecular target: USP16 (UniProt Q9Y5T5)
# Chain of USP16 (Q9Y5T5 whole entry, looked up): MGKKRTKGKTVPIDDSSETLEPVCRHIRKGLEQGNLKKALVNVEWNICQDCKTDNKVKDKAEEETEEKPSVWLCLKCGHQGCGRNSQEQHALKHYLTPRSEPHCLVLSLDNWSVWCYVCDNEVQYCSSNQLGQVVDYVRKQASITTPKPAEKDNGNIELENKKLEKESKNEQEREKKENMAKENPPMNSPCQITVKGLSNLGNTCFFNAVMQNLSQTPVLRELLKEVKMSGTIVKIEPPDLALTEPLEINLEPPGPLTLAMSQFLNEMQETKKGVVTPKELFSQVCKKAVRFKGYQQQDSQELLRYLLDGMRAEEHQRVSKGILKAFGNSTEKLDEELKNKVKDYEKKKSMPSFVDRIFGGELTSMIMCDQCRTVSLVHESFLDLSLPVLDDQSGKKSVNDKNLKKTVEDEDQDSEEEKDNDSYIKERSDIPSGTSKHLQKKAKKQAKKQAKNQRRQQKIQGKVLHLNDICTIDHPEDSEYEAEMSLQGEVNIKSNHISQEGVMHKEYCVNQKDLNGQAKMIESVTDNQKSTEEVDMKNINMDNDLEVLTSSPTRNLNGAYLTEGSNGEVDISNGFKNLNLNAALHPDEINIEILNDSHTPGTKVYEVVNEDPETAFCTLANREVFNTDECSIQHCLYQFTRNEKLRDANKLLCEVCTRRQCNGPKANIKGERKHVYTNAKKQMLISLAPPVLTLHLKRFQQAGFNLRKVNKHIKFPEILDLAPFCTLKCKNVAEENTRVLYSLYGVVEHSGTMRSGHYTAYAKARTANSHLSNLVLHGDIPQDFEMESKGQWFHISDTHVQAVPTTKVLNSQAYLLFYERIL
# Summary of the method: as §1
compound,measurement,setting,value
Cc1cc(Cl)ccc1NC(=O)CCl,log2 ratio of Biotin-Ahx-Ub-VS probe labelling,[1],-0.0452
same,log2 ratio of Biotin-Ahx-Ub-VS probe labelling,[2],-0.649
same,log2 ratio of Biotin-Ahx-Ub-VS probe labelling,[3],0.192
same,log2 ratio of Biotin-Ahx-Ub-VS probe labelling,[4],0.0336
same,log2 ratio of Biotin-Ahx-Ub-VS probe labelling,[5],-1.46 (active)
same,log2 ratio of Biotin-Ahx-Ub-VS probe labelling,[6],0.0619
same,log2 ratio of Biotin-Ahx-Ub-VS probe labelling,[7],-0.109
same,log2 ratio of Biotin-Ahx-Ub-VS probe labelling,[8],-0.132
same,log2 ratio of Biotin-Ahx-Ub-VS probe labelling,[9],-0.218
same,log2 ratio of Biotin-Ahx-Ub-VS probe labelling,[10],-0.157
